# Publication PMC7862700, “An all-to-all approach to the identification of sequence-specific readers for epigenetic DNA modifications on cytosine”
# Key:
# Experiment in all cases: DAPPL (digital affinity profiling via proximity ligation, sequencing); 10 mM Tris-HCl pH 7.5, 50 mM NaCl, 1 mM DTT, 4% glycerol, room temperature, 30 min; GST-TFs on glutathione beads, 16-mer random dsDNA library, 0.1% formaldehyde crosslink after washing; high values mean tight binding
# FEV = target: T1, FEV (Homo sapiens, UniProt Q99581 1-238); settings: protein: recombinant; tags: N-terminal GST; dsDNA, one strand shown
# T1 sequence: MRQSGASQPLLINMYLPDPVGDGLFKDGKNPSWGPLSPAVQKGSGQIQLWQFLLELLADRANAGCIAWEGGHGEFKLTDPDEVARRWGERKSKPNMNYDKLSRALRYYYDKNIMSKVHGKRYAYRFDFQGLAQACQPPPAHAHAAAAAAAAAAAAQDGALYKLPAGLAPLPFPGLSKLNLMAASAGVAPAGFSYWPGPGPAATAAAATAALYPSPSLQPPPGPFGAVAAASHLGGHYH
# Outline: (§1)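 In yeast, human transcription factors were expressed with a GST fusion, then pulled down on glutathione beads and given DNA barcodes. Pooled with a tag-only sample, they were exposed to 200 nmole of a 16-mer random double-stranded DNA library (Tris/NaCl/DTT/glycerol buffer, room temperature, 30 min), washed, crosslinked with 0.1% formaldehyde, proximity-ligated using BsaI/T4 ligase for 1 h at 37 °C, PCR-amplified and read on an Illumina NextSeq500. Each hexamer's frequency of reads for a factor, divided by the matching frequency for the tag-only sample, gives the binding signal.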
# ETV5 = ETV5 (Homo sapiens, UniProt P41161 1-510); settings: protein: recombinant; tags: N-terminal GST; dsDNA, one strand shown
# Chain of ETV5 (P41161 whole entry): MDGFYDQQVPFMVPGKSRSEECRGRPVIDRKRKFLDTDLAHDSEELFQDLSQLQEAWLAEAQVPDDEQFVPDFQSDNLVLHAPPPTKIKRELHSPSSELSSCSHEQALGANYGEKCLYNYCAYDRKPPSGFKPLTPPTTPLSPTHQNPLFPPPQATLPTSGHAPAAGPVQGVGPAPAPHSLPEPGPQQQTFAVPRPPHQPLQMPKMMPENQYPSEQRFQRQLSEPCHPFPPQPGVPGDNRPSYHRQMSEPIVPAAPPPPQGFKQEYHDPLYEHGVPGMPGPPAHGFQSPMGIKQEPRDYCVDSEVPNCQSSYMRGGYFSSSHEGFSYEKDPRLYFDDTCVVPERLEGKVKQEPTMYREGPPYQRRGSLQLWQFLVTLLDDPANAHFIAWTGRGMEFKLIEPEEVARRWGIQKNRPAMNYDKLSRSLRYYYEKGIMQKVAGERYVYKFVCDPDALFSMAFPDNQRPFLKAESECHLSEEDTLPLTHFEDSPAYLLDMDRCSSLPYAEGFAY
# Outline: as §1
# HSF1 = HSF1 (Homo sapiens, UniProt Q00613 1-529); settings: protein: recombinant; tags: N-terminal GST; chain copies: 3; dsDNA, one strand shown
# Chain of HSF1 (Q00613 whole entry): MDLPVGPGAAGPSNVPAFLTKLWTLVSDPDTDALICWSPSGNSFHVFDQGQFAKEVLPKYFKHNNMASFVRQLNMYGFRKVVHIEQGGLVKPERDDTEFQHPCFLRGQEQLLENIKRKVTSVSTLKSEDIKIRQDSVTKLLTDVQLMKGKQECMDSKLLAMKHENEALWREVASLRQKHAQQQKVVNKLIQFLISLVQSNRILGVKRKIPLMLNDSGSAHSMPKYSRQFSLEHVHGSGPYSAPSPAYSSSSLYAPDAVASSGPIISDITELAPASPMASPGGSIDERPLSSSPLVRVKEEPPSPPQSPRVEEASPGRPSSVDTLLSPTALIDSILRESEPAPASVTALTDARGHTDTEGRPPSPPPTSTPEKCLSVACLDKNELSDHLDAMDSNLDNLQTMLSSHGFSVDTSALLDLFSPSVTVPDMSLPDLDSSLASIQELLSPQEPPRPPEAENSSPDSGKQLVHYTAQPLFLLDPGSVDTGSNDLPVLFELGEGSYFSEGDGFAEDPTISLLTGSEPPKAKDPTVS
# Outline: as §1
# SPIC = target: T2, SPIC (Homo sapiens, UniProt Q8N5J4 1-248); settings: protein: recombinant; tags: N-terminal GST; dsDNA, one strand shown
# T2 sequence: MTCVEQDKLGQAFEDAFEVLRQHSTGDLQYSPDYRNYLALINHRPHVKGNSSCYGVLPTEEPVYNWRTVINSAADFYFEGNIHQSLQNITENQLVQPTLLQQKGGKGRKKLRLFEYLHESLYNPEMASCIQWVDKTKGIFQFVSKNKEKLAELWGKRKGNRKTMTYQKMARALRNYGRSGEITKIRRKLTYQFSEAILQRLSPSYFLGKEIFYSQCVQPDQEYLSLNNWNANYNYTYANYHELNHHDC
# Outline: as §1
# ELF4 = ELF4 (Homo sapiens, UniProt Q99607 1-663); settings: protein: recombinant; tags: N-terminal GST; dsDNA, one strand shown
# Chain of ELF4 (Q99607 whole entry): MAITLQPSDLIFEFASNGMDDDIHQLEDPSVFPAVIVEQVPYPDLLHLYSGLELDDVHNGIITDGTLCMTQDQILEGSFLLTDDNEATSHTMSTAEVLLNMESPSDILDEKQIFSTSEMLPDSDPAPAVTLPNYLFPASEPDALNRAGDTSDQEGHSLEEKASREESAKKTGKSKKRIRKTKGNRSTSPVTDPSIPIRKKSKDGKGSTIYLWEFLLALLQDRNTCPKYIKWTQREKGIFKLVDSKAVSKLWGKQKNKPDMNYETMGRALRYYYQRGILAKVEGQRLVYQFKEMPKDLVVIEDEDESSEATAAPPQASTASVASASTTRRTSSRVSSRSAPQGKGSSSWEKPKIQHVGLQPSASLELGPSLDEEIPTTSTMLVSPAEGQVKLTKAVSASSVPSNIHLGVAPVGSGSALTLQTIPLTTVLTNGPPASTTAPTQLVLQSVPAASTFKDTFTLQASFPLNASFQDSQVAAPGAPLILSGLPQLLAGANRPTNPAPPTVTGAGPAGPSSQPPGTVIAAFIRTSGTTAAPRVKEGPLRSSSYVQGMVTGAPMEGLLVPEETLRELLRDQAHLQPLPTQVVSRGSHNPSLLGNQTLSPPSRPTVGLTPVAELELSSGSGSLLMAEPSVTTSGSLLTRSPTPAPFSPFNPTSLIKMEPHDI
# Outline: as §1
# ELK4 = target: T3, ELK4 (Homo sapiens, UniProt P28324-2 1-405); settings: protein: recombinant; tags: N-terminal GST; dsDNA, one strand shown
# T3 sequence: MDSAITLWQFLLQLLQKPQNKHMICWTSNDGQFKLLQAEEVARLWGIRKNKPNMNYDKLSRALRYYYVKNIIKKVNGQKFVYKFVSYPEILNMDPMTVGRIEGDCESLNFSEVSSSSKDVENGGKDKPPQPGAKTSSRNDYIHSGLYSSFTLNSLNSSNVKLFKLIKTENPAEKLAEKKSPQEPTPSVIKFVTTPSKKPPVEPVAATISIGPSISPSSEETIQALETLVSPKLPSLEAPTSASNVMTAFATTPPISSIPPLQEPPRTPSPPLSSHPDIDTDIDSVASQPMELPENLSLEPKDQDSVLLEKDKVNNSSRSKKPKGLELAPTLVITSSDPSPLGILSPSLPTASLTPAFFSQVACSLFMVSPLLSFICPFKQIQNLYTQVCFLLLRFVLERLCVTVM
# Outline: as §1
# ETV2 = target: T4, ETV2 (Homo sapiens, UniProt O00321 1-342); settings: protein: recombinant; tags: N-terminal GST; dsDNA, one strand shown
# T4 sequence: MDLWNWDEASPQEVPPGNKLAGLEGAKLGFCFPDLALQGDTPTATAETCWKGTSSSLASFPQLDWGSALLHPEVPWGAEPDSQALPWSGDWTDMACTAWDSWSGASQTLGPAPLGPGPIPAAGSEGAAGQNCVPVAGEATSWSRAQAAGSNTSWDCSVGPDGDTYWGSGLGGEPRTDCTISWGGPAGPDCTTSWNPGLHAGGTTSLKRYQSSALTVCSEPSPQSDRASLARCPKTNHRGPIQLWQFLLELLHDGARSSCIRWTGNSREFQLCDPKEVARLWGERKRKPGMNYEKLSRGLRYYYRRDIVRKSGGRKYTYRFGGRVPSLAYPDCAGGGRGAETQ
# Outline: as §1
# ELF3 = target: T5, ELF3 (Homo sapiens, UniProt P78545 1-371); settings: protein: recombinant; tags: N-terminal GST; dsDNA, one strand shown
# T5 sequence: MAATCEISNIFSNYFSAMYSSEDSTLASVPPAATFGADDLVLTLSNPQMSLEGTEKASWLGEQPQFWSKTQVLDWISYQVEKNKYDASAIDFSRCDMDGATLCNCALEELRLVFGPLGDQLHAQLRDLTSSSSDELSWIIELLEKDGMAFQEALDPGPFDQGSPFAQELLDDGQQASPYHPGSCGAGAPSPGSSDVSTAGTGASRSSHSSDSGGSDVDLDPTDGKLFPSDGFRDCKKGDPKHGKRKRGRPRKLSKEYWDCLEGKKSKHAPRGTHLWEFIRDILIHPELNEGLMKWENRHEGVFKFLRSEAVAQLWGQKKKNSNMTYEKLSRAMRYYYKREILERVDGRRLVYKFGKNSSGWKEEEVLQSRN
# Outline: as §1
# CRX = CRX (Homo sapiens, UniProt O43186 1-299); settings: protein: recombinant; tags: N-terminal GST; dsDNA, one strand shown
# Chain of CRX (O43186 whole entry): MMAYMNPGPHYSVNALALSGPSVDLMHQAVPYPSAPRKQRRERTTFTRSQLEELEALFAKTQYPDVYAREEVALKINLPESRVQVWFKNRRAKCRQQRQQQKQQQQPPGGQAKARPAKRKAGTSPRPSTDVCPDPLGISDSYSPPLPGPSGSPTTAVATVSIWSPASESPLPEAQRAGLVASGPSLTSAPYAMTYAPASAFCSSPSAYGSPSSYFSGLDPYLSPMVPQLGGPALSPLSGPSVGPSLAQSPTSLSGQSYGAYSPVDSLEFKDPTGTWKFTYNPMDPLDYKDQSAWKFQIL
# Outline: as §1
# ETV1 = ETV1 (Homo sapiens, UniProt P50549 1-477); settings: protein: recombinant; tags: N-terminal GST; dsDNA, one strand shown
# Chain of ETV1 (P50549 whole entry): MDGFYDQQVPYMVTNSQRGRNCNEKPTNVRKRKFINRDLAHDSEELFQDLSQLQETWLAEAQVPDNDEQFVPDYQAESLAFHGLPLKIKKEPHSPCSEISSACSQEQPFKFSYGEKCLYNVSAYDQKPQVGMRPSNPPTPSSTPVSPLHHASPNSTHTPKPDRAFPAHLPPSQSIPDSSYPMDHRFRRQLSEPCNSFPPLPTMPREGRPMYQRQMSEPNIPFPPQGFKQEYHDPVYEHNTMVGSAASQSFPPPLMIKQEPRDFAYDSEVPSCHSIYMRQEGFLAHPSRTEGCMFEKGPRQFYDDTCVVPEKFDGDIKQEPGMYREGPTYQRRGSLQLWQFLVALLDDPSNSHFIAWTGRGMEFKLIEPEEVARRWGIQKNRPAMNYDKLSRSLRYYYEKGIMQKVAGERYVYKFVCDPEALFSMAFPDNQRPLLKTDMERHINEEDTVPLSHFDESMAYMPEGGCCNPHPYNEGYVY
# Outline: as §1
# ERF = target: T6, ERF (Homo sapiens, UniProt P50548 1-548); settings: protein: recombinant; tags: N-terminal GST; dsDNA, one strand shown
# T6 sequence: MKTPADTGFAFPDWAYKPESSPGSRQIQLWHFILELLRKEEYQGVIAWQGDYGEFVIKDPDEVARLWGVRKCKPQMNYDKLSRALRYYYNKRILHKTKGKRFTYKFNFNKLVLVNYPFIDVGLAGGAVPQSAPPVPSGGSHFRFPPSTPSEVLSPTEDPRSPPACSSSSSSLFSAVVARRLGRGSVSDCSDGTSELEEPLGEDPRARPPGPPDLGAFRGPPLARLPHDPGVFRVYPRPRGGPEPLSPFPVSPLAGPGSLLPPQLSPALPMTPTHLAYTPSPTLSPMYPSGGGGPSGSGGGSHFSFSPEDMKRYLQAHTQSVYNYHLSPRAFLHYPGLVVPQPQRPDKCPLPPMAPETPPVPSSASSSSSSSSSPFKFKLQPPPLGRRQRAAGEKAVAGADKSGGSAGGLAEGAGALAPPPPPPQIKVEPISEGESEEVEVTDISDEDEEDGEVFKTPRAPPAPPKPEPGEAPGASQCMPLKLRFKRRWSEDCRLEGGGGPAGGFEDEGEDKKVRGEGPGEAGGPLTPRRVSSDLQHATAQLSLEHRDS
# Outline: as §1
# ETV3L = target: T7, ETV3L (Homo sapiens, UniProt Q6ZN32 1-361); settings: protein: recombinant; tags: N-terminal GST; dsDNA, one strand shown
# T7 sequence: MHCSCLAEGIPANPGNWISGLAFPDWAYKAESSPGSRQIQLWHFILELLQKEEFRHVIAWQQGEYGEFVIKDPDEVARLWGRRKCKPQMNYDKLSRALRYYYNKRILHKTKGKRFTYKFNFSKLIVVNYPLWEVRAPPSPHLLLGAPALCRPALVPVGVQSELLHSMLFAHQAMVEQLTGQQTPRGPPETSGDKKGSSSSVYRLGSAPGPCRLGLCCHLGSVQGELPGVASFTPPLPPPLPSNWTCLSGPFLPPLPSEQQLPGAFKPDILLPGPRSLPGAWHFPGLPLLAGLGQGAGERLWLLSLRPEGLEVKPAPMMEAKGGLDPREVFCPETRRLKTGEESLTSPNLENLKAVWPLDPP
# Outline: as §1
# ETS2 = target: T8, ETS2 (Homo sapiens, UniProt P15036 1-469); settings: protein: recombinant; tags: N-terminal GST; dsDNA, one strand shown
# T8 sequence: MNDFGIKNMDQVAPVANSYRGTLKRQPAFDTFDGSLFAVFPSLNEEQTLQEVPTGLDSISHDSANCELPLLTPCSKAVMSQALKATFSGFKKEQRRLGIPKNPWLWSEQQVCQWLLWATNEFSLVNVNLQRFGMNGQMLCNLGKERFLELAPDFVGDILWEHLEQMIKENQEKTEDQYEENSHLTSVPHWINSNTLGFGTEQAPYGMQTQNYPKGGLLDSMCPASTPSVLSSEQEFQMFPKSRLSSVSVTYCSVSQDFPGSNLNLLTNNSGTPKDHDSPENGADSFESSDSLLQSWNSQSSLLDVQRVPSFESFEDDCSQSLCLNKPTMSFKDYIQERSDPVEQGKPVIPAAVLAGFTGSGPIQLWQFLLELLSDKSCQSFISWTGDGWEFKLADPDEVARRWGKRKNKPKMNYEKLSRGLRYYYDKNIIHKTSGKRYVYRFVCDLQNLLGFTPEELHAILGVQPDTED
# Outline: as §1
# SPDEF = target: T9, SPDEF (Homo sapiens, UniProt O95238 1-335); settings: protein: recombinant; tags: N-terminal GST; dsDNA, one strand shown
# T9 sequence: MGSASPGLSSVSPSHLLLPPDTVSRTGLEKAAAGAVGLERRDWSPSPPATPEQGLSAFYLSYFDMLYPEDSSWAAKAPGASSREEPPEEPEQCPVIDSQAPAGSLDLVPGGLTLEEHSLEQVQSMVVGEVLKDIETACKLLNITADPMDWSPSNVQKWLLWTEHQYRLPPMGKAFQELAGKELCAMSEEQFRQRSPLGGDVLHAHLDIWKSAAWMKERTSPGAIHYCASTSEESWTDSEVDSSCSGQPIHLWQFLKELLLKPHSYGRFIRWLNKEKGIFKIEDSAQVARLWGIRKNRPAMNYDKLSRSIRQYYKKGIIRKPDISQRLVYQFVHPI
# Outline: as §1
# ETV7 = target: T10, ETV7 (Homo sapiens, UniProt Q9Y603 1-341); settings: protein: recombinant; tags: N-terminal GST; dsDNA, one strand shown
# T10 sequence: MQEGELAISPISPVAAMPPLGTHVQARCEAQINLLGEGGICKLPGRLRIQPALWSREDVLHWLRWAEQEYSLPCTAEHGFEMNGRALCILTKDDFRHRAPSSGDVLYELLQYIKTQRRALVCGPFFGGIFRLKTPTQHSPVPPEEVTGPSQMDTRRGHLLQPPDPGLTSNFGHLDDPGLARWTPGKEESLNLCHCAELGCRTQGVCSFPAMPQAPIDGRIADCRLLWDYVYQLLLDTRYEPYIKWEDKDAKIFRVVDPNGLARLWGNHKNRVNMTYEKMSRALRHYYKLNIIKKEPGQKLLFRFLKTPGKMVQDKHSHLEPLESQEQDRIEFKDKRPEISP
# Outline: as §1
# ELF5 = target: T11, ELF5 (Homo sapiens, UniProt Q9UKW6-2 1-255); settings: protein: recombinant; tags: N-terminal GST; dsDNA, one strand shown
# T11 sequence: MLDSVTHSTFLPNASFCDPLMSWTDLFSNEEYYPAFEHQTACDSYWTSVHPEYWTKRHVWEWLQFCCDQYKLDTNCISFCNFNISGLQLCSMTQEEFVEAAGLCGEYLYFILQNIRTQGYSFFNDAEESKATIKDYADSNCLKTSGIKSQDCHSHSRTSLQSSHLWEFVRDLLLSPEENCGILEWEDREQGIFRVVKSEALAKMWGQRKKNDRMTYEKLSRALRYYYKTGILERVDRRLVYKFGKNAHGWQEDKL
# Outline: as §1
# ETV3 = target: T12, ETV3 (Homo sapiens, UniProt P41162-2 1-143); settings: protein: recombinant; tags: N-terminal GST; dsDNA, one strand shown
# T12 sequence: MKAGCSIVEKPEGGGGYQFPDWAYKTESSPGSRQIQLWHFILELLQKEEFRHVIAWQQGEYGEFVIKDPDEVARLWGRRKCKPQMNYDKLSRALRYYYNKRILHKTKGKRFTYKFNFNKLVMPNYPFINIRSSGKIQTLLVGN
# Outline: as §1
# ETV6 = ETV6 (Homo sapiens, UniProt P41212 1-452); settings: protein: recombinant; tags: N-terminal GST; dsDNA, one strand shown
# Chain of ETV6 (P41212 whole entry): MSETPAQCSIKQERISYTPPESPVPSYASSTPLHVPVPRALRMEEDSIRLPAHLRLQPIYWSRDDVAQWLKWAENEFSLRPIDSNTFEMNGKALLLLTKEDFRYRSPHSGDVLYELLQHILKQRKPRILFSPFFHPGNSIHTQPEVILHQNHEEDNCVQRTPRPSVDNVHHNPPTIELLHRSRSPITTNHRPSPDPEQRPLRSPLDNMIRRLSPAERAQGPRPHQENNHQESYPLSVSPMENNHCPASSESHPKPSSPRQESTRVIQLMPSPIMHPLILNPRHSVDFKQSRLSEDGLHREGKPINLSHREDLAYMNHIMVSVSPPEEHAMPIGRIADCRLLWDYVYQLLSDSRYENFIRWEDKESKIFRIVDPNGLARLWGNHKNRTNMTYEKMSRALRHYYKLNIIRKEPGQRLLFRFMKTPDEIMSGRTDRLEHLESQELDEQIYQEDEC
# Outline: as §1
sequence,measurement,setting,value
ACATTC,binding signal,FEV,"1.21 fold enrichment (6-mer frequency, TF over GST control)"
same,binding signal,ETV5,"1.39 fold enrichment (6-mer frequency, TF over GST control)"
same,binding signal,HSF1,"2.56 fold enrichment (6-mer frequency, TF over GST control)"
same,binding signal,SPIC,"1.22 fold enrichment (6-mer frequency, TF over GST control)"
same,binding signal,ELF4,"1.32 fold enrichment (6-mer frequency, TF over GST control)"
same,binding signal,ELK4,"1.22 fold enrichment (6-mer frequency, TF over GST control)"
same,binding signal,ETV2,"1.23 fold enrichment (6-mer frequency, TF over GST control)"
same,binding signal,ELF3,"1.31 fold enrichment (6-mer frequency, TF over GST control)"
same,binding signal,CRX,"1.4 fold enrichment (6-mer frequency, TF over GST control)"
same,binding signal,ETV1,"1.29 fold enrichment (6-mer frequency, TF over GST control)"
same,binding signal,ERF,"1.42 fold enrichment (6-mer frequency, TF over GST control)"
same,binding signal,ETV3L,"1.3 fold enrichment (6-mer frequency, TF over GST control)"
same,binding signal,ETS2,"1.3 fold enrichment (6-mer frequency, TF over GST control)"
same,binding signal,SPDEF,"1.27 fold enrichment (6-mer frequency, TF over GST control)"
same,binding signal,ETV7,"1.31 fold enrichment (6-mer frequency, TF over GST control)"
same,binding signal,ELF5,"1.36 fold enrichment (6-mer frequency, TF over GST control)"
same,binding signal,ETV3,"1.31 fold enrichment (6-mer frequency, TF over GST control)"
same,binding signal,ETV6,"1.4 fold enrichment (6-mer frequency, TF over GST control)"
